# Screening data deposited in PubChem by National Center for Advancing Translational Sciences (NCATS).
# DT40 TDP1 CPT = growth inhibition of DT40 Tdp1-/-;hTDP1 cells with camptothecin (screen for TDP1 inhibitors); Potency, µM (series often up to 46.2 µM), without a hit: at the top dose activity change, negative = growth inhibition, hits mostly inhibitors; AID 686979; chicken DT40 Tdp1-/-;hTDP1 cells + 20 nM CPT, ATP luminescence, 48 h; 420,000 compounds, 12% hits; also: % is scaled to controls: 0 for no effect and ±100 for the full control effect; nearly all actives have a fitted effect of over 55% in size
#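 Chicken DT40 Tdp1-/- cells stably complemented with human TDP1 were seeded at 400 cells/well in medium containing 20 nM camptothecin, exposed to pin-transferred compounds, and grown at 37 °C for at least 48 hr. Viability was read as ATP luminescence.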
# HepG2 viability = counter-screen for TGF-b inhibitors: cytotoxicity in HepG2 cells | HepG2 CAGA-GFP viability, ATP luminescence, 18 h | Potency, µM (doses to about 46.1 µM), inactives show at the highest dose activity change, negative = cytotoxicity, hits mostly cytotoxic | 410,000 compounds, 0.76% hits | AID 588856
#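 HepG2 CAGA-GFP cells (1000/well, DMEM with 1% FBS) received compound, then TGF-beta at 500 pg/mL final, and were incubated 18 hours at 37 degrees C. Viability was read by CellTiter-Glo luminescence. Media-only wells were set as complete cell-killing and DMSO as no toxicity.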
# ATXN2 expr inh = ATXN2 expression inhibition | HEK-293 ATXN2-luciferase reporter, luminescence, 24 h | Potency, µM (series often up to 57 µM), inactives show at the top dose activity change, negative = inhibition, usual class: inhibitors | 360,000 compounds, 0.72% hits | AID 1745845; also: % is scaled to controls: 0 for no effect and ±100 for the full control effect; nearly all actives have a fitted effect of over 55% in size
#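 qHTS (up to 57 uM final) was run with 24 h compound exposure of reporter cells at 37 °C. Each well was multiplexed: SteadyGlo luminescence measured ATXN2-luciferase expression after a fluorogenic Gly-Phe-AFC viability readout (25 uM final).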
# TDP1 cell noCPT = qHTS for Inhibitors of human tyrosyl-DNA phosphodiesterase 1 (TDP1): qHTS in cells in absence of CPT. DT40 Tdp1-/- hTDP1 cells, no CPT, ATP luminescence, 48 h. Potency, µM (top dose mostly 46.2 µM), without a hit: at the highest dose activity change, negative = growth inhibition, most hits filed as inhibitors. 420,000 compounds, 15% hits; also: % is scaled to controls: 0 for no effect and ±100 for the full control effect; nearly all actives have a fitted effect of over 55% in size
#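 Chicken DT40 Tdp1-/- cells complemented with human TDP1, screened without camptothecin (DMSO vehicle only), 400 cells/well. Compounds pin-transferred, cells incubated at 37 °C for at least 48 hr. Growth read as ATP-dependent luminescence (CellTiter-Glo, 30 min at RT).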
# S2 tox = cell viability loss in ATXN counter-screen. S2 cells (HEK-293 line with an ATXN2-luciferase reporter) viability, CellTiter-Fluor protease fluorescence, 24 h. 400,000 compounds, 0.49% hits. Potency, µM (titrated, usually from 56.7 µM), usual class: cytotoxic; also: nearly all actives have a fitted effect of over 40% in size
# TGFb SMAD3 inh = blocks TGF-b signaling; 410,000 compounds, 1.2% hits; Potency, µM (doses to about 46.1 µM), for inactives: at the top dose activity, negative = inhibition, hits mostly inhibitors; HepG2 CAGA-GFP TGF-b/SMAD3 reporter, GFP fluorescence, 18 h; TGF-beta stimulated, 500 pg/mL final; AID 588855; also: % is scaled to controls: 0 for no effect and ±100 for the full control effect; nearly all actives have a fitted effect of over 65% in size
#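 Read-out: total well GFP (ex488/em500-530) summed from mean per-cell fluorescence. Cells: HEPG2 CAGA-GFP, 1% FBS DMEM, 18 h at 37 degrees C with 500 pg/mL final TGF-beta. Unstimulated wells served as the full-inhibition control; stimulated DMSO wells = 0%.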
# Active calls of the source: *; i = inactive; ? = inconclusive; . = no result shown; [ ] = remark or other dose. This is a sample that favours compounds with a hit; in the whole collection about 17% have one here. Calls follow the shape of the dose curve; as a rule, active = well fitted curve in the direction sought with a large enough effect; inconclusive = small, poorly fitted or top-dose-only effect, or another doubt; inactive = no such curve, though single readings can be large; an effect the other way counts as inactive or inconclusive. Potency is read from the fitted curve at half-maximal effect.
SMILES,DT40 TDP1 CPT,HepG2 viability,ATXN2 expr inh,TDP1 cell noCPT,S2 tox,TGFb SMAD3 inh
CCOc1cc(-c2cc(-c3ccccc3)nc(N)c2C#N)ccc1O,23.1µM*,-50.8%,23.9%,?,i,25.1%
COc1ccc(C2CC(c3ccc4ccccc4c3)=NN2C(=O)CN2C(=O)CCC2=O)cc1 (stereo not drawn),25.9µM*,-15.7%,3.3%,23.1µM*,i,-10.3%
COc1ncc2nc(CCc3ccccc3)c(=O)n(C)c2n1,-14.8%,.,.,?,.,.
CCC(=O)N1CCCc2cc(S(=O)(=O)N3CCCc4ccccc43)ccc21,25.9µM*,-30.1%,-3.2%,18.4µM*,i,-20.8%
Cc1ccc(C(=O)N(CCCN(C)C)c2nc3ccc(Cl)cc3s2)cc1C,?,22.4µM*,?,?,?,?
COc1cccc(/C=C/C(=O)c2ccc3c(c2)OCO3)c1OC,?,-45.3%,39.0%,18.4µM*,i,?
O=[N+]([O-])c1ccccc1CN1CCN(Cc2c[nH]c3ccccc23)CC1,2.91µM*,-51.5%,-6.2%,3.66µM*,?,?
CCc1ccc(OCCNc2cc(N3CCNC(C)C3)ccc2[N+](=O)[O-])cc1 (stereo not drawn),23.1µM*,11.2µM*,?,?,i,?
C[C@@H]1[C@H](c2ccccc2)OCCS(=O)(=O)N1Cc1ccc(F)cc1,?,2.2%,.,?,.,-17.3%
CC1CCCC(NC(=O)COC(=O)c2cc3ccccc3oc2=O)C1C (stereo not drawn),?,-25.1%,48.1%,0.8%,i,1.5%
COCC1CCN(Cc2cn(-c3ccccc3F)nc2-c2cc(C)sc2C)CC1,?,-10.6%,3.7%,?,i,-11.5%
CCOC(=O)C1=CN(Cc2cccc(F)c2)S(=O)(=O)N(CC)C1c1ccc(C(F)(F)F)cc1 (stereo not drawn),20.6µM*,-22.1%,-12.7%,23.1µM*,i,-20.3%
COc1ccc(CCNC(=O)c2c(N)no[n+]2[O-])cc1OC,-1.4%,-10.5%,17.4%,-13.6%,i,3.5%
COc1cc(/C=C(\C#N)C(=O)Nc2cc(C(F)(F)F)ccc2Cl)ccc1OCC(=O)Nc1cccc(C(F)(F)F)c1,23.1µM*,-5.1%,-14.2%,?,.,-2.8%
COc1cc(CN2CCCC(n3cc(C(=O)N4CCCCC4)nn3)C2)cc2c1OCO2 (stereo not drawn),-5.1%[9.04 µM],.,.,-12.5%,i,.
O=C(CN1C(=O)NC2(CCCC2)C1=O)N1CCN(c2cccc(C(F)(F)F)c2)CC1,?,-9.0%,-15.0%,20.6µM*,i,-16.0%
COc1ccc(CCNc2nc(-c3ccncc3)cs2)cc1OC,20.6µM*,-17.4%,-31.4%,?,i,?
Cc1cc(C)n(-c2ccc(C(=O)N3CCN(S(=O)(=O)c4ccc(Br)cc4Cl)CC3)cc2)n1,23.1µM*,-11.6%,.,16.4µM*,i,-16.3%
O=c1[nH]c2ccccc2c(=O)n1CCCl,.,.,0.9%,.,i,.
CCCCn1c(=O)c2c(nc3n2CCCN3Cc2ccccc2)n(C)c1=O,?,-13.7%,-16.5%,23.1µM*,i,0.0%
Cn1c(N)c(C(=O)c2ccc(Cl)c(S(=O)(=O)N3CCCCCC3)c2)c(=O)n(C)c1=O,?,-29.3%,-7.3%,-25.9%,i,-3.6%
CCCCCc1cc(=O)oc2c(C(CCN3CCCC(C)C3)c3ccc(N(C)C)cc3)c(OC)cc(OC)c12 (stereo not drawn),?,-76.2%,?,23.1µM*,.,?
COc1ccc(-c2cc(C(=O)Nc3sc4c(c3C#N)CCCC4)no2)cc1OC,0.3%,3.5%,4.0%,-7.6%,i,31.5%
COc1ccc(/C=C/C(=O)N(CC(C)C)CC(C)C)cc1Br,16.4µM*,-4.2%,-10.9%,16.4µM*,i,-3.5%
COc1ccc(/C=C/C(=O)NC(=S)NNC(=O)Cc2cccs2)cc1,20.6µM*,-6.7%,-12.1%,?,i,?
SMILES,DT40 TDP1 CPT,HepG2 viability,ATXN2 expr inh,TDP1 cell noCPT,S2 tox,TGFb SMAD3 inh
COCCn1c(SCC(=O)Nc2ccc3c(c2)OCCO3)nnc1-c1ccncc1,-22.1%,-3.8%,0.2%,-6.9%,i,1.9%
O=C(N/N=C/c1cccnc1)c1ccc2ccccc2c1O,-18.7%,-3.1%,5.2%,1.7%,i,2.2%
O=C(CN1C(=O)c2cccnc2Oc2ccc(Cl)cc21)Nc1cccc(C(F)(F)F)c1,?,-27.7%,.,18.4µM*,.,-24.7%
CCOc1ccc2oc(C(=O)N(CCOC)c3c(N)n(CC(C)C)c(=O)[nH]c3=O)c(C)c2c1,-5.4%,-4.6%,5.3%,-6.6%,i,4.3%
CN1CCN(C(=O)CCn2c(=O)c3cccn3c3cccnc32)CC1,1.7%,4.9%,2.4%,2.3%,i,14.0%
CCC1(c2ccc(F)cc2)NC(=O)N(CC(=O)Nc2cc(C)on2)C1=O (stereo not drawn),-14.3%,2.2%,24.4%,1.1%,i,-8.4%
CCOC(=O)C1=CN(Cc2cccc(F)c2)S(=O)(=O)NC1c1ccc(Br)cc1F (stereo not drawn),20.6µM*,-14.5%,-17.2%,?,i,?
COc1ccc(C)cc1NS(=O)(=O)c1ccc2c3c(cccc13)C(=O)N2,4.11µM*,-61.2%,28.2µM*,?,?,?
CCN(CC)S(=O)(=O)c1ccc(N2CCOCC2)c(NC(=O)Cc2ccccc2F)c1,-26.7%,20.5%,-13.1%,14.6µM*,i,0.0%
O=C(NC1CC(=O)N(c2ccc(F)cc2)C1)c1ccc(S(=O)(=O)N2CCCCC2)cc1 (stereo not drawn),?,-0.6%,.,?,.,-6.8%
COc1ccc(NC(=O)CN2CCN(C3c4ccccc4-c4ccccc43)CC2)c(OC)c1,?,-8.6%,-3.3%,25.9µM*,i,-6.6%
C=Cc1ccc(Cn2c(C)c(CNCCc3ccc(OCC)cc3)c(C(=O)O)c2C)cc1,?,-26.2%,-21.8%,?,?,-11.5%
Cn1c(-c2ccccc2)cnc1NCc1ccccc1,?,-7.8%,.,?,i,-4.8%
CCOC(=O)C1CCN(C(=O)CSc2n[nH]c(-c3ccc(F)cc3)n2)CC1,-23.5%,1.6%,.,-16.4%,.,-17.2%
O=C1C=CC(=O)N1,3.26µM*,-71.2%,-12.7%,3.26µM*,?,?
